This is a sample that favours compounds with a hit; in the whole collection about 1.1% have one here.
DSG3 Ab inh: inhibitors of pemphigus antibody binding to human desmoglein-3 | AID 588358 | binding (percent of control), % at 10 µM | 0.48% of 310,000 active | DSG3-coupled beads, scFv-anti-DSG3-GFP binding, flow cytometry; hits give low values | P32926;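 active means binding more than 3 SD below its plate's average and above zero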;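 further: hits lower antibody fragment binding to DSG3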
VLA-4 inh: inhibition in a human VLA-4 binding assay; P13612; VLA-4 expressing cells, ligand binding flow cytometry; inhibition, % (about 7 µM as worked out from the volumes in the protocol); 0.2% of 330,000 active; AID 2557; in the data active means inhibition above about 50%
AI-2 QS mod: modulators of Vibrio harveyi AI-2 quorum sensing system. 0.4% of 300,000 active. AID 2094. Vibrio harveyi JMH597 AI-2 luminescence/OD600 ratio, 9 h; hits give low values; strain lacks LuxN and CqsS sensors; 0 = neutral-control median. activity change, % at 7.5 µM; in the data active means activity change below about -75%, passing the limit was not always enough;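 further: luminescence divided by OD600 gain over 9 h not by final OD600 alone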
NTR1 ag: agonists of human neurotensin receptor NTR1 | NTR1-U2OS beta-arrestin-GFP spot imaging, agonist mode | P30989 | activation, % at 20 µM | 0.17% of 330,000 active;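 active means activation at or above 40% of the spot to cytoplasm intensity ratio, with at least 20 cells analyzed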;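 further: 0% = DMSO without peptide and 100% = 100 nM NTR1 peptide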
Numbers without * were called inactive; i = inactive; / = no result shown.

SMILES	DSG3 Ab inh	VLA-4 inh	AI-2 QS mod	NTR1 ag
COc1ccc(-c2csc(NC(=O)c3cccc(N4C(=O)CCC4=O)c3)n2)cc1OC	101	18	/	1
Cc1cnc(C(=O)Nc2cccc(-c3nnc4n3CCCCC4)c2)cn1	94	-4	22	-3
COc1ccccc1S(=O)(=O)N(C)C[C@H]1Oc2cc(C#CCC3CCCC3)ccc2S(=O)(=O)N([C@H](C)CO)C[C@H]1C	115	/	/	/
CCOc1ccc(-c2csc(NC(=O)c3cccc(N4C(=O)CCC4=O)c3)n2)cc1	57*	-3	-8	10
O=C(CNc1ccccc1)N/N=C/c1ccc([N+](=O)[O-])cc1	106	62*	6	-1
COc1ccc(CC(=O)Nc2cc(F)ccc2F)cc1S(=O)(=O)N1CCOCC1	107	/	/	/
CCc1nnc(NC(=O)CSc2nc(-c3ccccc3)cc(-c3ccc(F)cc3)c2C#N)s1	/	5	7	1
Cc1cc(Br)ccc1NC(=O)CNC(=O)Cn1ncc(Cl)c(Cl)c1=O	98	50*	16	-1
COc1ccc(CCN(C)C(=O)Cn2c(=O)oc3ccccc32)cc1OC	105	10	11	1
O=c1c2ccccc2sn1-c1cc(S(=O)(=O)N2CCOCC2)ccc1N1CCOCC1	26*	12	21	-1
NNC(=O)c1ccc(NS(=O)(=O)c2ccc(Br)cc2)cc1	/	0	72	0
C/C(=N/NC(=O)c1cc(-c2cccc([N+](=O)[O-])c2)n[nH]1)c1cccc(O)c1	75*	24	18	8
S=c1[nH]nc(C2CCCCC2)n1/N=C/C=C/c1ccccc1	107	33	-92*	15
COCCN(C(=O)c1cc(-c2ccco2)nc2ccccc12)c1c(N)n(Cc2ccccc2)c(=O)[nH]c1=O	79	13	/	-2
COc1ccc(F)c(CN2CCC(n3nccc3NC(=O)CCCc3ccccc3)CC2)c1	107	2	-95*	0
CCC(CC)C(=O)N(c1ccc(F)cc1)C1C=CS(=O)(=O)C1 (stereo unspecified)	83*	31	15	1
O=C(Nc1ccc(NC(=O)c2ccccc2)c2ccccc12)c1ccccc1	97	/	/	/
O=C(Nc1cccc2ccccc12)c1ccc([N+](=O)[O-])s1	106	-2	18	0
O=C(COc1ccc(C(=S)N2CCOCC2)cc1Cl)Nc1ccccc1Cl	83*	14	27	2
O=C(Nc1ccc([N+](=O)[O-])cc1)Nc1nc(-c2ccc(Cl)s2)cs1	97	-23	-86*	/
C/C(=C\C(=O)OCC(=O)NCc1ccccc1)C(=O)OCC(=O)NCc1ccccc1	76*	22	16	0
O=C(O)c1ccc(CNC(=O)C2CCN(S(=O)(=O)c3ccc4c(c3)OCCO4)CC2)cc1	93	/	/	/
Cc1ccc(-c2csc(N/N=C/c3ccco3)n2)cc1	104	1	3	4
CSc1nc(C2CC2)cc(-c2cccs2)c1C#N	8.8*	3	23	10
Cn1c(=O)c(=O)n(C)c2cc(S(=O)(=O)N3CCN(c4cccc(C(F)(F)F)c4)CC3)ccc21	71*	8	4	-1
SMILES	DSG3 Ab inh	VLA-4 inh	AI-2 QS mod	NTR1 ag
c1ccc(CSc2ccc(-c3ccccn3)nn2)cc1	/	-2	-54	0
Cc1cc(C)cc(NC(=O)Cn2ncn3c(cc4ccccc43)c2=O)c1	82*	-6	12	0
CC(=O)Nc1nc(-c2ccc([N+](=O)[O-])cc2)cs1	99	1	18	2
CN1CCc2c(sc(NC(=O)c3ccc([N+](=O)[O-])o3)c2C(N)=O)C1	/	-6	-102*	0
Cn1nc(C(=O)Nc2ccc(S(=O)(=O)N3CCOCC3)cc2)c2ccccc2c1=O	84*	-7	5	0
Cc1ccc(NC(=O)Cn2c(=O)c3cccn3c3ccccc32)c(Cl)c1	32*	23	14	13
CCc1nnc(SCC(=O)Nc2ccc(N3CCOCC3)cc2)n1C	109	4	19	0
CCOc1ccc(N2CC(C(=O)Nc3ccncc3)CC2=O)cc1 (stereo unspecified)	54*	-2	-1	-2
CCC(/C=C1\Sc2ccc(OC)cc2N1CCO)=C\c1sc2ccc(OC)cc2[n+]1CCO	-40*	i	/	0
N#Cc1cccc(S(=O)(=O)NCC(=O)NCc2ccc3c(c2)OCO3)c1	96	12	/	-2
O=C(NNC(=S)NCc1ccc(Cl)cc1)c1cccnc1	102	5	-50	-1
CC(C)N(C(=O)CSc1ccc(S(=O)(=O)N2CCCCC2)cn1)c1ccccc1	99	7	/	0
COc1ccc(C(=O)C2CCN(C(=S)NCCc3ccc(OC)c(OC)c3)CC2)cc1	-9.4*	33	17	1
COC(=O)c1ccc(NC(=O)Cn2nc(C)c3ccccc3c2=O)cc1	108	16	-96*	0
Cc1cc(NC(=O)CCCN2C(=O)c3cccc4cccc(c34)C2=O)no1	92*	0	40	0
O=C(O)CSc1ncnc2nc[nH]c12	99	-4	6	-1
Cn1c(/C=C/c2ccc([N+](=O)[O-])o2)nc2ccccc2c1=O	97	-236	-229*	-1
O=C(CCN1C(=O)C2CCCCC2C1=O)Nc1ccc(Br)cc1F (stereo unspecified)	107	6	5	-2
CC(/C=C/c1ccc2c(c1)OCO2)=N\NC(=O)c1cccc([N+](=O)[O-])c1	84*	1	28	1
Cc1ccc(-c2nnc(SCC(=O)NCC3CCCO3)nc2-c2ccc(C)cc2)cc1 (stereo unspecified)	102	/	/	2
O=C(NCc1ccccc1)c1ccc(C(=O)NCc2ccccc2)cc1	79*	/	/	/
O=C(CSc1ccccn1)Nc1nonc1[N+](=O)[O-]	116	-10	-88*	1
Cc1ccc2[nH]c(=O)c(CN(CCCN3CCOCC3)C(=O)NC3CCCCC3)cc2c1	93*	-5	12	0
CC(C)(C)OC(=O)[C@H](Cc1ccccc1)NC(=O)c1ncn2c1c(=O)[nH]c1ccc(Br)cc12	106	/	/	/
Cc1ccc(-c2n[nH]c(=O)c3ccccc23)cc1S(=O)(=O)NCCN1CCOCC1	87	1	14	2
SMILES	DSG3 Ab inh	VLA-4 inh	AI-2 QS mod	NTR1 ag
O=C(CSc1nc(-c2ccccc2Cl)ns1)NCc1ccco1	/	-1	-4	-2
O=C(Cc1ccc(Cl)cc1)NNC(=S)NC(=O)c1cccnc1	97	0	-88*	-1
S=c1[nH]c2ccc(Cl)cc2[nH]1	103	24	11	0
COc1ccc(C(=O)CC(c2ccccc2)S(=O)(=O)c2ccc(C)cc2)cc1 (stereo unspecified)	/	37	14	10
COc1cc2c(cc1OC)C(C)N(C(=O)Cn1ncc3c1-c1ccccc1OC3)CC2 (stereo unspecified)	89*	-7	25	1
Cc1ccc(/C(N)=N/OC(=O)CCc2ccccc2)cc1	94	7	-77*	6
O=C(/C=C/c1ccc(Br)o1)OCc1nc2ccsc2c(=O)[nH]1	50*	4	20	1
Cc1nn(CC(=O)Nc2ccc3c(c2)oc2ccccc23)c(=O)c2ccccc12	/	-5	-39	-2
C/C=C/Cn1c(SCc2ccc(C)cc2)nc2c1c(=O)[nH]c(=O)n2C	71*	-12	16	11
COc1cccc(NC(=O)c2ccc(-c3ccc([N+](=O)[O-])cc3)o2)c1	84*	1	4	3

Source: PubChem
